Assay [1] deals with KB-3-1. Description: Cytotoxic Profiling of Annotated Libraries Using Quantitative High-Throughput Screening (AID 1296008). The note with it: Five cell lines viability, CellTiter-Glo ATP luminescence, 48-72 h; max response: hits give low values. The method in brief: (§1)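 Cytotoxicity was measured as CellTiter-Glo ATP luminescence, read after 10 min at room temperature. Compound treatment of the cells lasted 48 or 72 hr at 37 degrees Celsius in a qHTS format.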
For orientation: In ATP-based viability assays light output follows the ATP content of the culture.

Assay [2] deals with NIH3T3. Described as above. Conditions: Five cell lines viability, CellTiter-Glo ATP luminescence, 48-72 h; max response: hits give low values. The method in brief: as §1
In assay [3] the test system is MCC-13. Briefly: qHTS assay to identify novel small-molecules to repurpose for Merkel cell carcinoma treatment (AID 1296009). The note with it: MCC and control cell lines, CellTiter-Glo viability, 72 h; series mostly up to 46 µM. The method in brief: (§2)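 72 hr, 37 degree celsius; NPC 8-pt / MIPE 11-pt dose response; compound pinned in DMSO; CellTiter-Glo, 10 min RT, luminescence; normalized to no-cell and DMSO controls.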
A general note: In qHTS, concentration-response curves come from the screen itself.

Assay [4] deals with MCC-26. The assay is described as above. Conditions: MCC and control cell lines, CellTiter-Glo viability, 72 h; series mostly up to 46 µM. The method in brief:
as §2

Assay [5] relates to MKL-1. Described as above. Conditions: MCC and control cell lines, CellTiter-Glo viability, 72 h; series mostly up to 46 µM. The method in brief: as §2
For assay [6], the system named is MKL-2. The assay is described as above. The note with it: MCC and control cell lines, CellTiter-Glo viability, 72 h; series mostly up to 46 µM. The gist of the method: as §2
In assay [7] the test system is UISO. The description is as above. The note with it: MCC and control cell lines, CellTiter-Glo viability, 72 h; series mostly up to 46 µM. The gist of the method: as §2
Assay [8] relates to HACAT. Described as above. The note with it: MCC and control cell lines, CellTiter-Glo viability, 72 h; at 44.8 µM (top of the series) unless noted. The gist of the method:
as §2

The subject of assay [9] is NIH3T3. The assay is described as above. The note with it: MCC and control cell lines, CellTiter-Glo viability, 72 h; at 44.8 µM (top of the series) unless noted. The gist of the method:
as §2

Assay [10] concerns HEK293T. The description is as above. The note with it: MCC and control cell lines, CellTiter-Glo viability, 72 h; at 44.8 µM (top of the series) unless noted. The method in brief:
as §2

“And” between values parts separate entries of the source, which are not always exact repeats. Equal entries are not always repeated. Records with an inconclusive call do not appear. Unmarked numbers belong to inactive results. The source made the active and inactive calls. Calls follow the shape of the dose curve; as a rule, active = well fitted inhibition curve with a large enough effect; inconclusive = small, poorly fitted or top-dose-only effect; inactive = flat fitted curve, though single readings scatter. Non-standard residues stand in square brackets, D forms with d. Residues, ends and D or L forms follow the SMILES beside them. *: point of attachment. Sta = CC(C)C[C@H](N)[C@@H](O)CC(=O)O; Isovaleryl = CC(C)CC(=O)*
% is scaled to controls: 0 for no effect and ±100 for the full control effect; potency is read from the fitted curve at half-maximal effect.
Also: nearly all actives have a fitted effect of over 60% in size.

For `CC(C)CC(=O)N[C@H](C(=O)N[C@H](C(=O)N[C@@H](CC(C)C)[C@@H](O)CC(=O)N[C@@H](C)C(=O)N[C@@H](CC(C)C)[C@@H](O)CC(=O)O)C(C)C)C(C)C` (Isovaleryl-VV[Sta]A[Sta]-OH), the max response is 15.7% and 7.23% in [1]; 0.118% in [2]. The Potency entry in assay [3], in [4], in assay [5], in [6] and in assay [7] was “inactive” throughout.

Consider `CC[C@]1(O)C[C@H]2CN(CCc3c([nH]c4ccccc34)[C@@](C(=O)OC)(c3cc4c(cc3OC)N(C=O)[C@H]3[C@@](O)(C(=O)OC)[C@H](OC(C)=O)[C@]5(CC)C=CCN6CC[C@]43[C@@H]65)C2)C1`, for which the Potency in assay [1] is 1.7 nM (active) and 1.84 µM (active); in assay [3], 209 nM (active) and 376 nM (active); in [4] it was 0.0469 µM (active); in assay [5] it was 9.3 nM (active) and 33.5 nM (active); in assay [6] it was 0.0119 µM (active); in assay [7] it was 3 nM (active) and 21.1 nM (active). Moreover, in assay [8], the outcome was inactive.

In the case of `CCCCCCCCCCCCCCCCCCCCCCO`, in assay [1], the max response is -15.7% and 8.97%. The result in [2] and in assay [9] was inactive. The Potency entry in assay [3], in assay [4], in assay [5], in [6] and in [7] was “inactive” in each case.

As to `CCC[C@@H]1C[C@@H](C(=O)N[C@@H]([C@H]2O[C@H](SC)[C@H](O)[C@@H](O)[C@H]2O)[C@@H](C)O)N(C)C1`, the max response in [1] is -5.54%; in assay [2], -4.88% and -7.89%. The Potency result in assay [3], in [4], in [5], in assay [6] and in assay [7] was “inactive” in each case.

On to `Cc1cccc(C#Cc2ccccc2)n1`, for which the max response in assay [1] is 9.05%; in [2] it was -0.211%. Also, the Potency entry in assay [3], in assay [4], in [5], in [6] and in [7] was “inactive” throughout.

Consider `N=C(N)c1ccc2cc(OC(=O)c3ccc(N=C(N)N)cc3)ccc2c1`, for which the max response in assay [1] was 12.9%; in assay [2], -7.31% and -12.8%. In addition, the Potency entry in [3], in assay [4], in assay [5] and in assay [7] was “inactive” each time.

For `CCCCC(CC)COC(=O)C(C#N)=C(c1ccccc1)c1ccccc1` (stereo not drawn), the max response in assay [2] is -1.9%. The result in [2], in assay [8] and in assay [9] was inactive. Further, the Potency entry in assay [3], in assay [4] and in assay [5] was “inactive” in each case.

As to `CCCCCCCCOc1ccccc1C(=O)Nc1ccc(C(=O)OCC[N+](C)(CC)CC)cc1`, the max response is 3.44% in [1]; -11.9% and 2.27% in assay [2]. Further, the Potency result in assay [3] and in assay [4] was “inactive” throughout. Further, the Potency in assay [6] is 16.6 µM (active) and 5.96 µM (active); in [7], 15 µM (active).

For `Cc1cc(O)c2c(c1)C(=O)c1cc(O)cc(O)c1C2=O`, the max response in assay [1] was -3.32%; in [2], 0.664%. For the same molecule, the Potency result in assay [3], in [4], in assay [5], in assay [6] and in assay [7] was “inactive” throughout.

Turning to `Oc1ccc(-c2nc(-c3ccc(F)cc3)c(-c3ccncc3)[nH]2)cc1`, the call in [1], in assay [2] and in assay [9] was inactive. For the same molecule, the Potency result in [3], in assay [4] and in assay [7] was “inactive” throughout. Also, the Potency in assay [6] is 20.9 µM (active).

As to `NCCCCNCCCN`, in assay [1], the max response was 1.33%. In assay [8], the outcome was inactive. Further, the Potency result in assay [3], in [4] and in assay [7] was “inactive” throughout. Further, the Potency in assay [6] is 8.33 µM (active).

For `O=Nc1c(-c2c(O)[nH]c3cc(Br)ccc23)[nH]c2ccccc12`, the Potency in assay [1] was 13.2 µM (active); in [3], 18.7 µM (active); in [4], 16.6 µM (active); in [6], 16.6 µM (active); in assay [7] it was 0.059 µM (active).

Take `CCOC(=O)C1=C(O)C(=O)N(Cc2ccccc2)C1`: the max response in [1] is 3.01%. Moreover, the result in [2] and in [9] was inactive. Moreover, the Potency entry in [3], in [4], in assay [5], in assay [6] and in assay [7] was “inactive” each time.

Regarding `CC(=O)Nc1ccc(O)cc1`, in assay [2], the max response was -5.84%. The outcome in assay [2], in assay [8], in assay [10] and in assay [9] was inactive. In addition, the Potency result in [3], in assay [4], in [5], in assay [6] and in assay [7] was “inactive” each time.

Turning to `O=C(O)c1cn(-c2ccc(F)cc2)c2cc(N3CCNCC3)c(F)cc2c1=O`, the max response in assay [1] is 14.5% and 6.97%; in assay [2] it was -0.0226% and -6.36%. Further, the Potency entry in assay [3], in assay [4], in assay [5], in assay [6] and in assay [7] was “inactive” each time.

Regarding `Cc1cc(Cl)ccc1OCCCC(=O)NO`, the call in assay [1] was inactive. In addition, the Potency result in assay [3] and in assay [4] was “inactive” each time. The Potency in assay [5] was 14.8 µM (active).

For `Nc1nc(OCc2ccccc2)c2[nH]cnc2n1`, the result in assay [2], in [8], in assay [10] and in assay [9] was inactive. Also, the Potency result in assay [3], in assay [4], in [5], in assay [6] and in assay [7] was “inactive” in each case.

Take `C[Se]CCC(N)C(=O)O` (stereo not drawn): the max response in assay [1] is -9.75%. The result in [2] was inactive. The Potency entry in assay [3], in assay [4], in assay [5], in assay [6] and in assay [7] was “inactive” throughout. For the same molecule, the outcome in assay [9] is “inactive [at 92 µM]”.

Regarding `N[C@@H](Cc1cc(I)c(Oc2cc(I)c(O)c(I)c2)c(I)c1)C(=O)O`, the max response in assay [2] is -14.5%. Moreover, the outcome in [2], in [8] and in assay [9] was inactive. Also, the Potency result in [3], in assay [4], in assay [5], in [6] and in [7] was “inactive” each time.

For the molecule `NS(=O)(=O)c1cc(C(=O)O)c(NCc2ccco2)cc1Cl`, the max response in assay [1] was -9.49% and -2.22%; in [2], -5.6% and -3.32%. The Potency entry in assay [3], in assay [4], in assay [5], in assay [6] and in assay [7] was “inactive” throughout.

On to `Clc1ccc(C(Cn2ccnc2)OCc2ccsc2Cl)c(Cl)c1` (stereo not drawn), for which the max response in [1] was -26.3% and -17.4%. The Potency entry in [3], in [4], in [5] and in assay [6] was “inactive” in each case. In assay [7], the Potency was 21.1 µM (active).

These data come from PubChem BioAssay (NCATS).
